Assay outcomes (PubChem)
Casp6 inh – caspase-6 (human) enzyme inhibition | purified caspase-6, Z-VEID-R110 cleavage fluorescence | inhibition, % at 12.5 µM | hit rate 0.53% among 350,000;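 active = mean inhibition across replicates at least about 35%, with every replicate also reaching that limit, limit read from the data; inconclusive = only one of the two criteria met; inactive = neither criterion met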;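 note: 0% = median of neutral control wells and 100% = no fluorescence left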
Target sequence (P55212 24-179 limits assumed): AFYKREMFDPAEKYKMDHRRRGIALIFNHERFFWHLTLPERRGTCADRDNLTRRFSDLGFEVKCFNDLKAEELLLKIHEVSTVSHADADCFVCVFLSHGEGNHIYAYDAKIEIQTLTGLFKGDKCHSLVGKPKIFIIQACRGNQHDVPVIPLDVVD
Target sequence (P55212 194-293 limits assumed): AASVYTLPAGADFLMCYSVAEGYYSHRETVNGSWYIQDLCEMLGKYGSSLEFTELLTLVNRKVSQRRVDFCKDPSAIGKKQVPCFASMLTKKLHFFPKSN
CFTR F508del cor – CFTR F508del correction in bronchial cells; CFBE cells, YFP halide quenching; stimulated with forskolin plus potentiator P3; % fluorescence drop versus neutral controls; hit rate 0.36% among 350,000; activity (quench increase), % at 7.58 µM;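 active = mean added fluorescence quench of at least 8% versus neutral control, with both replicates also reaching 8%; inconclusive = only one of the mean or replicate conditions met; inactive = mean below 8% and not both replicates reaching 8%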;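 note: cells transiently co-express mutant CFTR-F508del with the halide-sensitive YFP; corrector assay measuring rescue of mutant channel to the surface after 24 h compound exposure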
ALR inh – human ALR oxidase inhibition via reduced H2O2; purified ALR, DTT oxidation, H2O2 HRP-luminol luminescence; inhibition, % (test concentration not listed); hit rate 3.8% among 290,000; AID 485317;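 active = mean replicate inhibition above about 79%, with every replicate also reaching it, limit read from the data; inconclusive = only one of the two criteria met; inactive = mean below limit and not every replicate reaching it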
Target sequence (P55789 whole entry, looked up): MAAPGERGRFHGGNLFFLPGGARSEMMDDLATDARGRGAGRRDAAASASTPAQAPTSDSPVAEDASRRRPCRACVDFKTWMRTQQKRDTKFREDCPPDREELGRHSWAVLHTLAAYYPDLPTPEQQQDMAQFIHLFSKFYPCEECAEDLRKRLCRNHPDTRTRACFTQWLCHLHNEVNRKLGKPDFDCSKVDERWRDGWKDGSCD
NSD2 inh – NSD2 (human) methyltransferase inhibition | NSD2 peptide methylation, AlphaScreen, 120 min | inhibition, % at 12.5 µM | hit rate 0.54% among 310,000 | AID 743445; in the data active = inhibition above about 50%
PglD inh – PglD (C. jejuni) enzyme inhibition | purified PglD enzyme, DTNB colorimetric CoA detection | inhibition, % at 12.5 µM | hit rate 0.098% among 360,000; in the data active = inhibition above about 16%, passing the limit was not always enough; inconclusive = no clear call, values can overlap the other calls
Env fusion inh – inhibitors of HIV Env-mediated cell fusion; hit rate 1.1% among 360,000; AID 651610; HeLa-JRFL Env/CEM21 cell fusion, luciferase; inhibition, % at 12.3 µM;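 active = mean replicate inhibition score of at least 50 and every replicate individually at or above 50; inconclusive = only one of the two criteria met; inactive = mean below 50 and not all replicates reaching 50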;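 note: 0% = plate neutral controls and 100% = maraviroc near 300 nM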
* hit, by the source's call; [ ] = remark or other dose. Hits are enriched below; roughly 4.1% of the tested compounds scored in any of these assays.

How did O=C(COC(=O)c1cccc(OC(F)F)c1)Nc1cccc(S(=O)(=O)N2CCCC2)c1 do in these assays?
Casp6 inh: 60*; CFTR F508del cor: -2; ALR inh: -5; NSD2 inh: -1; PglD inh: -2

How did COc1ccc(C(=O)NC(=S)Nc2ccc(N3CCCC3)cc2)cc1 do in these assays?
Casp6 inh: 1; CFTR F508del cor: 0; ALR inh: -7; NSD2 inh: 1; Env fusion inh: 14

What do the screens show for `COCC#Cc1ccc2c(c1)O[C@@H](CN(C)C(=O)CN(C)C)[C@H](C)CN([C@@H](C)CO)S2(=O)=O`?
Casp6 inh: 0; CFTR F508del cor: -4; PglD inh: 3; Env fusion inh: 2[16.7 µM]

How did C[C@@H]1CCCCO[C@@H](CN(C)C(=O)Nc2ccccc2)[C@@H](C)CN([C@@H](C)CO)C(=O)c2cc(NS(=O)(=O)c3ccc(F)cc3)ccc2O1 do in these assays?
Casp6 inh: 2; CFTR F508del cor: -1

What do the screens show for `NCC[C@H]1CC[C@@H](NS(=O)(=O)Cc2ccccc2)[C@@H](CO)O1`?
Casp6 inh: -8; CFTR F508del cor: -2; PglD inh: 1; Env fusion inh: -8[16.7 µM]

How did Cc1cccc(NC(=O)c2cc(NC(=O)c3ccccc3)ccc2N2CCCCC2)c1 do in these assays?
ALR inh: 2; NSD2 inh: -7; PglD inh: 4; Env fusion inh: -33

What do the screens show for `O=C(c1cc(COc2ccc3ncccc3c2)on1)N1CCCC(O)C1` (stereo unspecified)?
Casp6 inh: -1; CFTR F508del cor: 1; ALR inh: -52; NSD2 inh: 5; PglD inh: -3; Env fusion inh: 23

What do the screens show for `CC(=O)Nc1nc(C)c(-c2csc(Nc3ccc(O)cc3)n2)s1`?
ALR inh: 99*; PglD inh: 2

Results for COc1cccc(CNC(=O)CSc2nc3ccc(C)cc3[nH]2)c1 ?
Casp6 inh: 0; CFTR F508del cor: 8.4*; ALR inh: -1; NSD2 inh: -2; PglD inh: -1; Env fusion inh: -6

What do the screens show for `C[C@H]1CN([C@@H](C)CO)C(=O)c2cc(NC(=O)Cc3ccccc3)ccc2O[C@@H]1CN(C)S(=O)(=O)c1ccc(Cl)cc1`?
Casp6 inh: 0; CFTR F508del cor: 0; PglD inh: 6; Env fusion inh: -18[16.7 µM]

What do the screens show for `CCc1c(O)nc(SCC(=O)Nc2c(C)cccc2C)n(-c2ccc(F)cc2)c1=O`?
Casp6 inh: 3; CFTR F508del cor: 0; NSD2 inh: -1; PglD inh: 0; Env fusion inh: -6

Results for Cc1cc(C)cc(N(CC(=O)N2CCN(Cc3ccccc3)CC2)S(=O)(=O)c2c(C)noc2C)c1 ?
Casp6 inh: 1; CFTR F508del cor: 1; ALR inh: 96*; PglD inh: 0; Env fusion inh: -38

Results for O=C(N[C@H](Cc1ccccc1)C(=O)N1CCN(C(=O)N2CCCCC2)CC1)[C@H]1O[C@@H](n2ccc(=O)[nH]c2=O)[C@H](O)[C@@H]1O ?
Casp6 inh: -5; CFTR F508del cor: -4; Env fusion inh: -15

What do the screens show for `C[C@@H]1CN([C@@H](C)CO)C(=O)c2cc(C#Cc3ccccc3F)cnc2O[C@@H]1CN(C)C(=O)c1ccc2c(c1)OCO2`?
Casp6 inh: 0; CFTR F508del cor: 1; PglD inh: -1; Env fusion inh: 25[16.7 µM]

Results for COc1ccc2cc(/C=N/NC(=O)CSCc3ccc([N+](=O)[O-])cc3)c(Cl)nc2c1 ?
Casp6 inh: -2; CFTR F508del cor: 0; ALR inh: 99*; NSD2 inh: -8; PglD inh: 3

How did COc1cccc(C#Cc2ccc([C@H]3[C@@H](CO)N4C(=O)CN(C(C)=O)C[C@H]34)cc2)c1 do in these assays?
Casp6 inh: 2; CFTR F508del cor: 5

How did Fc1ccc(CNc2ccc(N3CCN(Cc4ccccc4)CC3)cc2)cc1 do in these assays?
Casp6 inh: -3; CFTR F508del cor: 0; ALR inh: 89*; NSD2 inh: 6; PglD inh: -1; Env fusion inh: 15

What do the screens show for `O=c1[nH]c(/C=C/c2ccccc2F)nc2ccccc12`?
Casp6 inh: -4; CFTR F508del cor: 9.8*; ALR inh: -4; NSD2 inh: 1; PglD inh: 3; Env fusion inh: inactive

What do the screens show for `N[C@H]1CC[C@@H](CCn2cc(-c3ccccn3)nn2)O[C@H]1CO`?
Casp6 inh: 0; CFTR F508del cor: 3; PglD inh: -6; Env fusion inh: -17[16.7 µM]

What do the screens show for `O=C(CSc1nnc(SCc2ccccc2)s1)N/N=C/c1ccc(Cl)cc1Cl`?
Casp6 inh: 26; ALR inh: -13; NSD2 inh: -1; Env fusion inh: 22

Results for CCC(C)[C@H](N)c1nnc(SCC(=O)Nc2cccc(Cl)c2)o1 (stereo partly specified) ?
ALR inh: 41; NSD2 inh: -3; PglD inh: -3; Env fusion inh: 0

What do the screens show for `CCOC(=O)C1CCN(C(=O)COC(=O)c2ccc([N+](=O)[O-])o2)CC1`?
Casp6 inh: 56*; CFTR F508del cor: 0; ALR inh: -38; NSD2 inh: 46; PglD inh: 4; Env fusion inh: -1

How did O=C(C[C@H]1CC[C@@H]2[C@H](COC[C@H](O)CN2C(=O)Nc2cc(Cl)cc(Cl)c2)O1)NCC1CCCCC1 do in these assays?
Casp6 inh: 0; CFTR F508del cor: 1; PglD inh: -1

What do the screens show for `C[C@@H]1CN([C@H](C)CO)C(=O)c2cc(NS(=O)(=O)c3cn(C)cn3)ccc2O[C@H]1CN(C)Cc1ccc(Cl)c(Cl)c1`?
Casp6 inh: 4; CFTR F508del cor: 2; PglD inh: -1

What do the screens show for `CCOc1cc(/C=N/O)ccc1OCc1ccc(C)cc1`?
Casp6 inh: 4; ALR inh: 98*; NSD2 inh: 3; Env fusion inh: -15

What do the screens show for `CCC(=O)N1C[C@H](C)[C@H](OC)CN(C)C(=O)c2cc(NC(=O)CC(F)(F)F)ccc2OC[C@H]1C`?
Casp6 inh: -1; CFTR F508del cor: 0

Results for O=C(NCCN1CCN(c2cccc(Cl)c2)CC1)Nc1ccccc1 ?
Casp6 inh: -2; CFTR F508del cor: 0; ALR inh: 53; NSD2 inh: 0; PglD inh: 6; Env fusion inh: -2

What do the screens show for `COc1cccc(CNc2ccc3c(c2)ncn3C(C)C)c1OC`?
Casp6 inh: 0; CFTR F508del cor: -2; ALR inh: 92*; Env fusion inh: -32

Results for COc1cccc(-c2nc(CSCC(=O)NCC3CCCO3)c(C)o2)c1 (stereo unspecified) ?
ALR inh: 99*; NSD2 inh: 1; PglD inh: 1; Env fusion inh: 7

What do the screens show for `COCCOC(=O)c1[nH]c2c(c1C)C(=O)CC(c1cc(OC)ccc1OC)C2` (stereo unspecified)?
Casp6 inh: -3; CFTR F508del cor: -1; ALR inh: -1; PglD inh: 6; Env fusion inh: -169

How did S=c1[nH]nc(-c2ccco2)n1/N=C/c1ccccn1 do in these assays?
ALR inh: 98*; NSD2 inh: 0

How did C[C@H](CO)N1C[C@H](C)[C@@H](CN(C)S(=O)(=O)c2ccc(Cl)cc2)Oc2ccc(NS(=O)(=O)c3ccc(F)cc3)cc2CC1=O do in these assays?
CFTR F508del cor: 1; PglD inh: 2; Env fusion inh: 14[16.7 µM]

Results for COc1ccccc1-c1cnc2c(c1)C(=O)N([C@H](C)CO)C[C@@H](C)[C@H](CN(C)CC1CCOCC1)O2 ?
Casp6 inh: -6; CFTR F508del cor: -1; PglD inh: -2
